Screening data: PubChem, National Center for Advancing Translational Sciences (NCATS)
Most compounds without a hit are left out; they make up all but 19% or so of the library.
TDP1 cell noCPT – qHTS for Inhibitors of human tyrosyl-DNA phosphodiesterase 1 (TDP1): qHTS in cells in absence of CPT; DT40 Tdp1-/- hTDP1 cells, no CPT, ATP luminescence, 48 h; Potency, µM (highest dose often 46.2 µM), usual class: inhibitors; 420,000 compounds, 15% hits; also: nearly all actives have a fitted effect of over 55% in size
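DT40 Tdp1-/-;hTDP1 cells, no CPT (DMSO vehicle only), 400 cells/well; compounds pin-transferred; ≥48 hr, 37 °C; CellTiter-Glo 30 min RT dark, luminescence read.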
TDP1 cell CPT – DT40-hTDP1 cell growth loss with CPT; chicken DT40 Tdp1-/-;hTDP1 cells + 20 nM CPT, ATP luminescence, 48 h; Potency, µM (top dose mostly 46.2 µM), actives largely listed as inhibitors; 420,000 compounds, 12% hits; AID 686979; also: nearly all actives have a fitted effect of over 55% in size
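Cell growth measured by CellTiter-Glo luminescence after a minimum 48 h, 37 C compound exposure with 20 nM CPT in Tdp1-knockout DT40 cells stably expressing hTDP1, seeded 400/well; qHTS titration format.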
HT1080 IDH1KD tx – toxicity to HT-1080 IDH1 knockdown cells (counter line) | HT-1080 IDH1 knockdown viability, ATP luminescence, 48 h | Potency, µM (series often up to 46.1 µM), most hits filed as cytotoxic | 360,000 compounds, 2% hits | AID 686971
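Assay cells: HT-1080 with IDH1 knockdown, 750 per well, RPMI/5% FBS. Exposure: 48 h at 37 °C following 2 h pre-incubation. Read: CellTiter-Glo luminescence; fitted concentration-response, curve class assigned.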
ELG1 repair inh – blocks ELG1-dependent DNA repair in HEK293T cells; HEK293T ELG1-luciferase reporter, luminescence, 16 h; DNA damage induced by 5-fluorouridine; Potency, µM (top dose mostly 46.1 µM), actives largely listed as inhibitors; 330,000 compounds, 2.3% hits; AID 504467; also: nearly all actives have a fitted effect of over 55% in size
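Overnight (16 hr) co-exposure of 2,000 cells/well to 5-fluorouridine and compound at 37 °C preceded detection. Luciferase was quantified via ONE-Glo luminescence; loss of signal denotes inhibition.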
IL-1B inflam inh – inflammasome signaling inhibition, IL-1 beta readout. activity change, % at 57.5 µM. 360,000 compounds, 4.7% hits. THP-1 LPS/ATP IL-1B secretion, AlphaLISA, 16 h; active compounds read low; in the data active = activity change below about -50%; inconclusive = mostly about -30% to -49%
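Secreted IL-1B measured by AlphaLISA bead assay after 16 h compound exposure of THP-1 cells; compounds (final up to 57.5 uM) added 1 h before LPS (250 ng/mL) and ATP (1.25 mM) stimulation; lower signal means less secretion.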
HT1080NT lethal – kills 2HG-producing HT-1080-NT fibrosarcoma cells; HT-1080-NT fibrosarcoma viability, CellTiter-Glo ATP luminescence, 48 h; Potency, µM (top dose mostly 46.1 µM), usual class: cytotoxic; 360,000 compounds, 1.6% hits;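 also: NT is the 2HG producing partner of a matched IDH1 knockdown line; nearly all actives have a fitted effect of over 55% in size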
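Fibrosarcoma NT cells, 750 per well in 5% FBS RPMI, were exposed to compound for 48 hours. Viability: CellTiter-Glo luminescence.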
Of the large screens only hits and unclear results are named; the others gave an inactive call. Unless noted, calls follow the shape of the dose curve; as a rule, active = well fitted curve in the direction sought with a large enough effect; inconclusive = small, poorly fitted or top-dose-only effect, or another doubt; inactive = no such curve, though single readings can be large; an effect the other way counts as inactive or inconclusive.

CCNC(=S)N(Cc1cccs1)Cc1cc2cc(OCC)ccc2[nH]c1=O	TDP1 cell noCPT 16.4µM, TDP1 cell CPT inconclusive, ELG1 repair inh inconclusive
Cn1cccc1C1C(C#N)=C(N)OC2=C1C(=O)CC(C)(C)C2 (centres undefined)	none
CC1(C(=O)Nc2cnc3ccccc3c2)CCN1Cc1ccc2c(c1)OCCO2 (centres undefined)	TDP1 cell noCPT inconclusive, TDP1 cell CPT inconclusive (no result: ELG1 repair inh)
Cc1cn2c(=O)cc(COC(=O)c3cccc(NC(=O)c4ccccc4C)c3)nc2s1	none (no result: HT1080 IDH1KD tx, ELG1 repair inh, IL-1B inflam inh, HT1080NT lethal)
COC(=O)c1c(-c2cccs2)csc1NC(=O)c1ccc(C(C)(C)C)cc1	TDP1 cell noCPT 15µM, TDP1 cell CPT 16µM (no result: HT1080 IDH1KD tx, ELG1 repair inh, IL-1B inflam inh, HT1080NT lethal)
CC1(C(=O)Nc2cccc3ncccc23)CCN1C(=O)CCc1ccccc1 (centres undefined)	TDP1 cell noCPT inconclusive, TDP1 cell CPT inconclusive (no result: ELG1 repair inh)
CCn1c(SCC(=O)c2ccccc2)nc2sc3c(c2c1=O)CCN(C)C3	TDP1 cell noCPT 21µM, TDP1 cell CPT 23µM, ELG1 repair inh inconclusive
Nc1cc(Cl)nnc1Cl	none
O=C(CSc1ccccc1)NCc1ccc2c(c1)CCN2C(=O)c1ccc(F)cc1	none (no result: HT1080 IDH1KD tx, ELG1 repair inh, IL-1B inflam inh, HT1080NT lethal)
C[C@@H](C(=O)N[C@@H](Cc1c[nH]c2ccccc12)C(=O)O)n1nnc2ccccc2c1=O	TDP1 cell CPT inconclusive
CCCCC(=O)Nc1ccc2nc(SCC(=O)N3CCc4ccccc43)sc2c1	TDP1 cell noCPT 5.8µM, TDP1 cell CPT 15µM (no result: HT1080 IDH1KD tx, ELG1 repair inh, IL-1B inflam inh, HT1080NT lethal)
CC(C)=CC1C(C(=O)Nc2ccc(S(=O)(=O)N3CCOCC3)cc2)C1(C)C (centres undefined)	TDP1 cell noCPT inconclusive, TDP1 cell CPT inconclusive, ELG1 repair inh inconclusive, IL-1B inflam inh -64.2
OCCCc1nc2n(n1)C(c1ccccc1)C=C(c1ccc(F)cc1)N2 (centres undefined)	ELG1 repair inh inconclusive
COc1ccc(C2c3ccc4ccccc4c3Oc3ncn(CCN4CCOCC4)c(=N)c32)cc1 (centres undefined)	TDP1 cell noCPT inconclusive, TDP1 cell CPT 23.1µM, HT1080 IDH1KD tx inconclusive, IL-1B inflam inh -79.4, HT1080NT lethal inconclusive
CCC1CCCCN1S(=O)(=O)c1ccc(NC(=O)c2ccncc2)cc1 (centres undefined)	TDP1 cell noCPT 11.6µM, TDP1 cell CPT 16.4µM, ELG1 repair inh 5.17µM
O=C(CCNc1cc(Cl)cc(Cl)c1)c1cccs1	TDP1 cell noCPT inconclusive, TDP1 cell CPT inconclusive
O=C(CNC(=O)c1cccc([N+](=O)[O-])c1)NC1CCCc2ccccc21 (centres undefined)	TDP1 cell noCPT inconclusive, TDP1 cell CPT inconclusive
CC(=O)Nc1ccc(Sc2ncccc2C(=O)Nc2ccc(F)cc2)cn1	TDP1 cell noCPT 7.3µM, TDP1 cell CPT 9.2µM, HT1080 IDH1KD tx inconclusive, HT1080NT lethal inconclusive
CCOc1ccccc1C(=O)NCC(=O)NCC(C)(C)N1CCOCC1	none
Cc1cc(C(=O)CSc2nc3ccccc3o2)c(C)n1C1CC1	TDP1 cell noCPT 15µM, TDP1 cell CPT 21µM, ELG1 repair inh inconclusive, IL-1B inflam inh inconclusive
CN1C(=O)C2(NC(=O)c3ccccc3N2C)c2ccccc21 (centres undefined)	none
Cc1ccc([C@H]2N[C@]3(CCCN(Cc4ccc(F)cc4)C3=O)[C@H]3C(=O)N(Cc4ccccc4)C(=O)[C@@H]23)cc1	TDP1 cell noCPT inconclusive, TDP1 cell CPT inconclusive (no result: ELG1 repair inh)
